Inconclusive results are not listed. Activity calls are given as the source filed them. Calls come from the whole dose curve; as a rule, active = well fitted curve in the direction sought with a large enough effect; inconclusive = small, poorly fitted or top-dose-only effect, or another doubt; inactive = no such curve, though single readings can be large or run the other way.
What follows are compounds tested against Metallo-beta-lactamase type 2 (Klebsiella pneumoniae) (UniProt C7C422) (assay: qHTS to identify inhibitors of the New Delhi Metallo-beta-lactamase (NDM): assay validation screen against the NCATS LOPAC Collection (AID 1794843;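 note: nitrocefin turnover by NDM-1 measured as 485 nm absorbance at plateau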)). Settings: NDM-1 enzyme, nitrocefin hydrolysis, absorbance 485 nm; series mostly up to 38.4 µM.
Excerpt: Assay Submitter (PI): James Inglese Ph.D., Patricia Dranchak Ph.D., Mahesh Aitha Ph.D.
Assay Development and Screening Technology Laboratory (ADST)
National Center for Advancing Translational Sciences (NCATS), Rockville, MD
National Institute of Health (NIH), Bethesda, Maryland
The metallo-beta-lactamases (MBL) are a main antibiotic resistance mechanism evolved by bacteria. There is an urgent clinical need for MBL inhibitors to mitigate this growing threat. To support a machine-based learning study, qHTS has been used to experimentally test inhibitors identified by prediction tools.
PROTOCOL TABLE (as described by Inglese et al., 2007)
SEQUENCE No. (e.g., 1, 2, 3, etc.); […] (e.g., enzyme, Incubation, Reagent, etc.); VALUE; DESCRIPTION
1; NDM-1; 4 uL of 3 nM enzyme in 50 mM HEPES (pH 7.0), 1 uM Zn2SO4, 0.01% Tween20; Use BioRaptr to dispense into Aurora black, clear bottom low base 1536-well plates
2; Compounds; 23 nL; Use Pin Tool (Wako) to transfer DMSO control and library compounds in DMSO
4; Reagent; 2 uL of 50 uM nitrocefin
6; Detector; Absorbance at 485 nm (bandwidth = 5 nm, 25 flashes/well) on Tecan Infinity
NOTES (numbers refer to sequence above)
1; Column 1 of each plate received assay buffer without enzyme and columns 2-48 received enzyme for a final assay concentration of 2 nM.
2; Control plate contained DMSO in columns 1, 2, 3, and 4.
3; Compound interaction with enzyme.
5; Substrate interaction with enzyme, plateau phase of kinetics.
6; Default reader settings were applied for absorbance read at 485 nm, bandwidth = 5 nm, 25 flashes/well.
Inglese J, Shamu CE, Guy RK. 2007. Reporting data from high-throughput screening of small-molecule libraries. Nat Chem Biol. doi:10.1038/nchembio0807-438
Yasgar A, Shinn P, Jadhav A, Auld D, Michael S, Zheng W, Austin CP, Inglese J, Simeonov A. 2008. Compound Management for Quantitative High-Throughput Screening. J Lab Autom 13:79 - 89. doi:10.1016/j.jala.2007.12.004

Chain of Metallo-beta-lactamase type 2 (Klebsiella pneumoniae) (C7C422 whole entry, looked up): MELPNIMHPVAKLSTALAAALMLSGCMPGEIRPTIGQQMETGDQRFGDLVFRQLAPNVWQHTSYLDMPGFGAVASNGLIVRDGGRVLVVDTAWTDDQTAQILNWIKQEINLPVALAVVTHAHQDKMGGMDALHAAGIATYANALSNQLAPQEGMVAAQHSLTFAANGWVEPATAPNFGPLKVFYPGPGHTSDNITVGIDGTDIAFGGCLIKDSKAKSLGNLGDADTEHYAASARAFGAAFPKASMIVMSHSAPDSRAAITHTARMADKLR

SMILES | outcome
O=C1NC(=O)[C@@]2(CCOc3ccc(F)cc32)N1 | inactive
CSc1ccc2c(c1)C(N1CCN(C)CC1)Cc1ccccc1S2 (stereo not given) | inactive
CC(=O)OCC(=O)[C@@]1(O)CC[C@H]2[C@@H]3CCC4=CC(=O)CC[C@]4(C)[C@H]3C(=O)C[C@@]21C | inactive
CC1=C(CC(=O)O)c2cc(F)ccc2/C1=C\c1ccc(S(C)(=O)=O)cc1 | inactive
NC1[C@H]2CN(c3nc4c(cc3F)c(=O)c(C(=O)O)cn4-c3ccc(F)cc3F)C[C@@H]12 (stereo not given in full) | inactive
COCCOC(=O)C1=C(C)NC(C)=C(C(=O)OC/C=C/c2ccccc2)C1c1cccc([N+](=O)[O-])c1 (stereo not given) | inactive
CC(C)c1c(C(=O)Nc2ccccc2)c(-c2ccccc2)c(-c2ccc(F)cc2)n1CC[C@@H](O)C[C@@H](O)CC(=O)O | inactive
C[C@H](NC(CCc1ccccc1)C(=O)O)C(=O)N1CCC[C@H]1C(=O)O (stereo not given in full) | inactive
CNCCCC1c2ccccc2C=Cc2ccccc21 | inactive
Cc1c(O)cccc1C(=O)N[C@@H](CSc1ccccc1)[C@H](O)CN1C[C@H]2CCCC[C@H]2C[C@H]1C(=O)NC(C)(C)C | inactive
CCN(CC)CCCC(C)Nc1c2ccc(Cl)cc2nc2ccc(OC)cc12 (stereo not given) | inactive
Cc1cc(N)c2ccccc2[n+]1CCCCCCCCCC[n+]1c(C)cc(N)c2ccccc21 | inactive
O=C1N=C(O)CN1/N=C/c1ccc(-c2ccc([N+](=O)[O-])cc2)o1 | inactive
OCCN1CCN(CCCN2c3ccccc3Sc3ccc(Cl)cc32)CC1 | inactive
C[C@H]1O[C@@H](n2cc(F)c(=O)[nH]c2=O)[C@H](O)[C@@H]1O | inactive
C=Cc1c(C)c2cc3[nH]c(cc4nc(cc5nc(cc1[nH]2)C(C)=C5CCC(=O)O)C(CCC(=O)O)=C4C)c(C)c3C=C | inactive
C[C@]12C[C@H](O)[C@H]3[C@@H](CCC4=CC(=O)CC[C@@]43C)[C@@H]1CC[C@@H]2C(=O)CO | inactive
CCN(CC)CCOC(=O)C1(C2CCCCC2)CCCCC1 | inactive
CN(C)CC[C@@H](c1ccc(Cl)cc1)c1ccccn1 | inactive
CCCCc1ncc(/C=C(\Cc2cccs2)C(=O)O)n1Cc1ccc(C(=O)O)cc1 | inactive

SMILES | outcome
C[C@]12CC[C@@H]3c4ccc(O)cc4CC[C@H]3[C@@H]1CCC2=O | inactive
CSc1ccc2c(c1)N(CCC1CCCCN1C)c1ccccc1S2 (stereo not given) | inactive
CC(C(O)c1ccc(O)cc1)N1CCC(Cc2ccccc2)CC1 (stereo not given) | inactive
NC(=O)c1ncn([C@@H]2O[C@H](CO)[C@@H](O)[C@H]2O)n1 | inactive
CN1CCN(C2Cc3ccccc3Sc3ccc(Cl)cc32)CC1 (stereo not given) | inactive
N=c1c[n+](N2CCOCC2)[n-]o1 | inactive
Nc1cc(=O)[nH]c(N)n1 | inactive
CCN(CC)CCNC(=O)c1cc(Cl)c(N)cc1OC | inactive
C[C@](N)(Cc1ccc(O)cc1)C(=O)O | inactive
CCN(CC)CCNC(=O)c1c(C)[nH]c(/C=C2\C(=O)Nc3ccc(F)cc32)c1C | inactive
CC(CN(C)C)CN1c2ccccc2CCc2ccccc21 (stereo not given) | inactive
CN(C)CCCN1c2ccccc2Sc2ccc(Cl)cc21 | inactive
NC(N)=NCCC[C@H](N)C(=O)O | inactive
CC(CN1c2ccccc2Sc2ccccc21)N(C)C (stereo not given) | inactive
CC(C)NC[C@H](O)c1ccc(O)c(O)c1 | inactive
COc1ccc(Cl)cc1C(=O)NCCc1ccc(S(=O)(=O)NC(=O)NC2CCCCC2)cc1 | inactive
COC(=O)C1=C(C)NC(C)=C(C(=O)OC)C1c1ccccc1[N+](=O)[O-] | inactive
CC[C@H]1CN2CCc3cc(OC)c(OC)cc3[C@@H]2C[C@@H]1C[C@H]1NCCc2cc(OC)c(OC)cc21 | inactive
CN(C)CCC=C1c2ccccc2CCc2ccccc21 | inactive
CCN(CC)C(C)CN1c2ccccc2Sc2ccccc21 (stereo not given) | inactive
